The results in this text go back to PubChem BioAssay (NCI).

A short description of test [1]: NCI Yeast Anticancer Drug Screen. Data for the rad50 strain (AID 155).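 Further: 0% = growth of vehicle-only cultures of the same strain.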 Conditions: S. cerevisiae rad50 strain growth inhibition; at 50.0 µM; active compounds read high. A digest of the protocol: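 Compounds were tested on a yeast strain with an engineered DNA damage repair alteration; the reported value is growth inhibition normalised to vehicle treatment.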
The nature of test [2]: NCI Yeast Anticancer Drug Screen. Data for the mec2-1 strain (AID 157). Conditions: S. cerevisiae mec2-1 strain, at 50.0 µM, active compounds read high. A digest of the protocol:
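Mutant yeast (mec2-1) grown with compound; growth inhibition relative to vehicle control reported.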

A short description of test [3]: NCI Yeast Anticancer Drug Screen. Data for the sgs1 mgt1 strain (AID 161).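 Further: 0% = growth of cultures given vehicle only.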 Conditions: S. cerevisiae sgs1 mgt1 strain, at 50.0 µM, active compounds read high. Summed up: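 Compounds are added to genetically altered yeast, and growth is compared with cultures given vehicle alone to give percent inhibition.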
Test [4] is described as follows: NCI Yeast Anticancer Drug Screen. Data for the cln2 rad14 strain (AID 165).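 Further: 0% = growth equal to vehicle treated cultures.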 To be noted: S. cerevisiae cln2 rad14 strain, at 50.0 µM, active compounds read high. Summed up:
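Readout is yeast growth inhibition versus vehicle-treated controls, using a strain with cln2 and rad14 alterations exposed to compound.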

The nature of test [5]: NCI Yeast Anticancer Drug Screen. Data for the bub3 strain (AID 167). To be noted: S. cerevisiae bub3 mutant strain, at 50.0 µM, active compounds read high. Summed up:
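Growth of a checkpoint-deficient yeast mutant is measured after compound exposure. Values represent inhibition relative to vehicle.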

Test [6] can be described thus: NCI Yeast Anticancer Drug Screen. Data for the mlh1 rad18 strain (AID 175). To be noted: S. cerevisiae mlh1 rad18 strain growth inhibition; at 50.0 µM; active compounds read high. Summed up:
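Genetically defined yeast (DNA repair-deficient) exposed to compounds; growth inhibition determined relative to vehicle.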

Compounds without any hit were thinned out: in the full panel of roughly 79,000, 15% have a hit. A number with no mark means an inactive call. Active and inactive are the calls of the source. No stated cut-off is given here; in the data, active means growth inhibition above about 70%; inactive means the rest.

Consider `OC1=CC(=S)NC2CCCCC12` (stereo unspecified), for which the growth inhibition in test [1] was 32.2%; in test [2], 18.2%; in test [3] it was 45%; in test [4], 35.9%; in test [5], 29.4%; in test [6], 49.8%.

As to `COc1cc2cc(-c3ccccn3)nc(N)c2cc1OC`, the growth inhibition in test [1] is 29.2%; in test [2] it was 9.35%; in test [3], 39.5%; in test [4] it was 2.55%; in test [5], -1.5%; in test [6] it was 9.95%.

Consider `CCCCC1CC(c2ccc(Cl)cc2)=NO1` (stereo unspecified), for which the growth inhibition in test [1] is 26.9%; in test [2], -7%; in test [3], 16.6%; in test [4], -1.55%; in test [5], 3.75%; in test [6] it was 20.2%.

For the molecule `CC(=O)Nc1cc(CN2CCCCC2)c(O)c2ncccc12`, the growth inhibition in test [1] is -8.65%; in test [2], -21.4%; in test [3] it was -38.3%; in test [4] it was -36%; in test [5], -35.1%; in test [6], -8.05%.

`CN(C)C(=O)C1Cc2ccccc2CC1C(=O)N(C)C` (stereo unspecified): the growth inhibition is -0.4% in test [1]; -0.55% in test [2]; 0.85% in test [3]; -21.5% in test [4]; -3.6% in test [5]; -9.75% in test [6].

`O=C1CCCc2cc3c(cc21)CC1(C3)Cc2cc3c(cc2C1)C(=O)CCC3`: the growth inhibition is -8.8% in test [1]; -7.25% in test [2]; -5.8% in test [3]; -10.3% in test [4]; -11.2% in test [5]; -9% in test [6].

Consider `CC(=O)OC1C(O)C(C)OC(OC2C(C)OC(OC(=O)[C@@H]3CC[C@@H]4[C@H](C3)OC3(C[C@@H](OC(=O)/C=C/c5ccccc5)[C@@H](C)CO3)[C@@]43CO3)C(O)C2OC(C)=O)C1O` (stereo partly specified), for which the growth inhibition was 91% (active) in test [1]; 93.4% (active) in test [2]; 92.2% (active) in test [3]; 90.1% (active) in test [4]; 91.1% (active) in test [5]; 91.8% (active) in test [6].

Take `COC1c2ccccc2CC1(C)C` (stereo unspecified): the growth inhibition in test [1] was 13.8%; in test [2], 8.8%; in test [3], 5.65%; in test [4] it was -52.4%; in test [5], 10.3%; in test [6] it was 9.55%.

For `Cc1ccc(C(=O)OC2C(OC(=O)Nc3ccccc3)OC(COC(=O)c3ccccc3)C2OC(=O)c2ccccc2)cc1` (stereo unspecified), the growth inhibition in test [1] is 1.95%; in test [2], 10.1%; in test [3], 9.45%; in test [4], 13.8%; in test [5], -12.4%; in test [6], 30%.

For the molecule `C/C(C/C(C)=N/O)=N/O`, the growth inhibition in test [1] was -8.6%; in test [2] it was -5.85%; in test [3] it was 2.8%; in test [4], 0.45%; in test [5], -2.55%; in test [6], 17.7%.

Regarding `O=C(NCCCCCCNC(=O)C1CCCNC1)C1CCCNC1` (stereo unspecified), the growth inhibition in test [1] is 19.1%; in test [2], -11.7%; in test [3], 13.8%; in test [4] it was 15.8%; in test [5], 15.4%; in test [6], 12.8%.

As to `CCOC(=O)NC(=O)c1cn(CCCCCCCCCCC(=O)NCCCN2CCN(CCCNC(=O)CCCCCCCCCCn3cc(C(=O)NC(=O)OCC)c(=O)[nH]c3=O)CC2)c(=O)[nH]c1=O`, the growth inhibition in test [1] is -19.2%; in test [2], 12.9%; in test [3] it was -23.8%; in test [4], -27.4%; in test [5], 2.25%; in test [6], -17.6%.

On to `CN1CCN(CC2C3CCC(C3)C2O)CC1` (stereo unspecified), for which the growth inhibition in test [1] is -9%; in test [2], -18.4%; in test [3], -16.1%; in test [4], 4.4%; in test [5], -4.7%; in test [6], -0.6%.

For `Fc1ccc(C2(c3ccc(F)cc3)CCCO2)cc1`, the growth inhibition in test [1] was 4.4%; in test [2] it was -22.4%; in test [3], -6.15%; in test [4], 25.7%; in test [5], -4.1%; in test [6] it was 6.2%.

`COc1ccc(Cl)cc1NC(=O)Nc1ccc(F)c([N+](=O)[O-])c1`: the growth inhibition in test [1] was 10%; in test [2] it was 38%; in test [3] it was 29.2%; in test [4] it was -9.8%; in test [5], 33.5%; in test [6], 23.8%.

Consider `CC(C)=CCCC(C)(O)C1CC=C(C)CC1` (stereo unspecified), for which the growth inhibition was 0.5% in test [1]; -18.8% in test [2]; -2.6% in test [3]; 3.05% in test [4]; -13.9% in test [5]; -7.65% in test [6].

Take `CC(C)NC(=O)OCc1nnn2c1CCC2`: the growth inhibition in test [1] is -6.9%; in test [2] it was 0.05%; in test [3], -12.5%; in test [4], -22.7%; in test [5], -0.05%; in test [6], -4.05%.

Turning to `Cc1ccc(S(=O)(=O)OC/C(=C(/c2ccccc2)c2ccc(Cl)cc2)c2ccccc2)cc1`, the growth inhibition is 96.8% (active) in test [1]; 97.5% (active) in test [2]; 95.8% (active) in test [3]; 87.3% (active) in test [4]; 95.3% (active) in test [5]; 96.6% (active) in test [6].

Consider `O=c1n(-c2ccccc2)c(=O)n2c(-c3ccccc3)c(-c3ccccc3)n12`, for which the growth inhibition in test [1] was 38.5%; in test [2], -23.7%; in test [3], -36.5%; in test [4], -12.6%; in test [5], -23.6%; in test [6], -30.8%.

Take `COc1cc(C(c2ccc(O)c(OC)c2)c2ccc(O)c(OC)c2)ccc1O`: the growth inhibition was 31.9% in test [1]; 15.2% in test [2]; 34.6% in test [3]; 30.1% in test [4]; 4.95% in test [5]; 24.9% in test [6].

Turning to `CCCCSc1nc2ccc([N+](=O)[O-])cc2s1`, the growth inhibition is 40.6% in test [1]; -4.2% in test [2]; 37.5% in test [3]; 2.1% in test [4]; 4.45% in test [5]; 12.9% in test [6].

Regarding `CC(=O)C1C(=O)C(=O)N(c2ccc(Br)cc2)C1=O` (stereo unspecified), the growth inhibition in test [1] is -33.5%; in test [2] it was -12.6%; in test [3] it was -14.3%; in test [4] it was -9.8%; in test [5] it was -24.4%; in test [6] it was -38%.

`Cc1[nH]c2c(O)ccc(O)c2c1C`: the growth inhibition is -1.05% in test [1]; -9.45% in test [2]; -9.15% in test [3]; -20.6% in test [4]; -8% in test [5]; 4.9% in test [6].

Take `COc1ccc(-c2c3nc(c(-c4ccc(OC)cc4)c4[n-]c(c(-c5ccc(OC)cc5)c5nc(c(-c6ccc(OC)cc6)c6[n-]c2c2ccccc62)-c2ccccc2-5)c2ccccc42)-c2ccccc2-3)cc1.[Zn+2]`: the growth inhibition in test [1] was -21.1%; in test [2] it was -18.7%; in test [3], -29.9%; in test [4], 6.75%; in test [5], 16.6%; in test [6], -22.1%.

With `COc1cc2cc3c(c(O)c2c(O)c1/C=C/C(C)C)C(=O)CC(C)(OC(C)=O)C3` (stereo unspecified), the growth inhibition in test [1] is 36.3%; in test [2], 8.95%; in test [3] it was 36.5%; in test [4], 30.4%; in test [5], 18.8%; in test [6], 74.2% (active).

For the molecule `CC#CC(O)(C(=O)OCCCN(C)C)C1CCCCC1` (stereo unspecified), the growth inhibition in test [1] was 12.4%; in test [2], 3.55%; in test [3] it was 3.85%; in test [4], 2.25%; in test [5], 8.3%; in test [6], 9.25%.

As for `CCOC(=O)N1N=C(c2ccccc2)OC2(N3CCOCC3)CCC(C(C)(C)C)CC12` (stereo unspecified), the growth inhibition is 12.8% in test [1]; 5.1% in test [2]; 4.6% in test [3]; 5% in test [4]; -3% in test [5]; -2.4% in test [6].

On to `CCOC(=O)C(C#N)C1=CC(=O)C(=O)c2ccc(O)cc21` (stereo unspecified), for which the growth inhibition was -4.8% in test [1]; -7.65% in test [2]; -1.15% in test [3]; 27% in test [4]; 16.6% in test [5]; 0.45% in test [6].

For `CCCCCCCCCCCCCCCCCCCCCCCC`, the growth inhibition in test [1] was 0.1%; in test [2], 2.3%; in test [3], 18.7%; in test [4], -53%; in test [5], 21.7%; in test [6], -13.2%.

For `CC(O)COC1CCCCC1` (stereo unspecified), the growth inhibition in test [1] was -2.75%; in test [2], -10.9%; in test [3], 3.85%; in test [4], -7.25%; in test [5] it was -3.95%; in test [6] it was -0.95%.

In the case of `C/C(=N\N=C(\Cc1ccccc1)c1ccccc1)c1ccccc1`, the growth inhibition in test [1] is 1.7%; in test [2], 3.95%; in test [3] it was -11.6%; in test [4], -25.2%; in test [5], -1.65%; in test [6], 2.8%.

As to `N#Cc1c(-c2ccccc2)cc(-c2ccccc2)n(C2OCC(O)C(O)C2O)c1=S` (stereo unspecified), the growth inhibition in test [1] was 5.1%; in test [2], 30.6%; in test [3], 31.5%; in test [4], -7.45%; in test [5], 3.15%; in test [6] it was -0.05%.

As to `Nc1ccn(C2CC(F)C(CO)O2)c(=O)n1` (stereo unspecified), the growth inhibition in test [1] was 19.6%; in test [2], 11.2%; in test [3], 17.2%; in test [4] it was 1.5%; in test [5] it was 7%; in test [6] it was -1.8%.

`CC(=O)Nc1ncc(CCC2OCCO2)c(=O)[nH]1`: the growth inhibition in test [1] is -0.55%; in test [2], -25.1%; in test [3], 19.6%; in test [4], -0.25%; in test [5] it was 7.65%; in test [6], 6.85%.

As to `N#CC(C#N)CN(C1=NCCO1)c1cccc2c1CCCC2`, the growth inhibition in test [1] was -16.6%; in test [2], 8.4%; in test [3], -3.6%; in test [4] it was -24.6%; in test [5], -12.4%; in test [6], 14.3%.

Take `N[C@@H](CSSc1ccccc1C(=O)O)C(=O)O`: the growth inhibition is -32.9% in test [1]; -7.25% in test [2]; -14.4% in test [3]; 1.85% in test [4]; 0.8% in test [5]; -10.3% in test [6].
